Hits are enriched below; roughly 7.2% of the tested compounds scored in any of these assays.
RE007 growth inh – qHTS Assay for Inhibitors of the HIV-1 protein Vpr | S. pombe RE007 Vpr strain, BacTiter-Glo ATP luminescence, 24 h | Potency, µM (highest dose often 92.2 µM), for the others: at the highest dose activity change, negative = less growth, usual class: inhibitors | 360,000 tested, 0.21% active | AID 651644, 2012; active = well fitted falling curve with a large enough effect; inconclusive = small, poorly fitted or top-dose-only effect; inactive = no such curve, though single readings can be large or run the other way; also: nearly all actives have a fitted effect of over 50% in size
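Fission yeast RE007 carrying one integrated HIV-1 vpr copy, seeded at OD 0.01 in PMG+AL medium with 23 nL pinned compound. Grown 24 h at 30 degrees; viability read by BacTiter-Glo luminescence after 5 min.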
Sm TGR inh – qHTS Assay for the Inhibitors of Schistosoma Mansoni Peroxiredoxins | 360,000 tested, 3% active | Potency, µM (titrated, usually from 114 µM), without a hit: at the top dose activity change, negative = inhibition, most hits filed as inhibitors | purified TGR, DTNB reduction, TNB absorbance 405 nm | Schistosoma mansoni thioredoxin glutathione reductase (TGR), Q962Y6; also: nearly all actives have a fitted effect of over 60% in size
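Kinetic colorimetric format: TGR-catalysed, NADPH-driven DTNB reduction monitored via TNB absorbance. Enzyme dispensed at 20 nM; compound exposure 15 min at room temperature before reaction start.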
Lassa entry inh – qHTS for Inhibitors of binding or entry into cells for Lassa Virus. Lassa virus pseudotype entry inhibition, cell reporter. Potency, µM (highest dose often 37.9 µM), for the others: top-dose activity change, negative = inhibition, most hits filed as inhibitors. 300,000 tested, 1.2% active. AID 540256, 2011; calls by dose curve; tested in HEK293 cells; also: nearly all actives have a fitted effect of over 50% in size
HCV inh – qHTS Assay for Inhibitors of Hepatitis C Virus (HCV); Huh7.5.1 HCVcc-Cre infection, luciferase reporter, 44 h; Potency, µM (titrated, usually from 41.8 µM), inactives show top-dose activity change, negative = inhibition, actives largely listed as inhibitors; 340,000 tested, 3.4% active; AID 651820, 2012
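Compounds are dispensed onto cells plated 4 h earlier at 1,000 per well, with HCVcc-Cre virus (about 0.5 moi) added next. Following 44 h of culture, luminescent signal is measured for 15 sec after 15 min with substrate at room temperature.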
FMDV inh – High Throughput Screening for Foot and Mouth Disease Virus Antivirals. FMDV antiviral cell-based qHTS. Potency, µM (doses to about 57.9 µM), for inactives: at the highest dose activity change, negative = inhibition, actives largely listed as inhibitors. 410,000 tested, 1.2% active. AID 1159524, 2015; calls by dose curve; tested in HEK293T cells; also: read-out not given here; nearly all actives have a fitted effect of over 45% in size
Marburg entry inh – qHTS for inhibitors of binding or entry into cells for Marburg Virus; Potency, µM (doses to about 37.8 µM), for the others: top-dose activity change, negative = inhibition, hits mostly inhibitors; AID 540276, 2011; Marburg virus pseudotyped entry inhibition, cell reporter; 300,000 tested, 1.8% active; calls by dose curve; tested in HEK293 cells
An asterisk follows results filed as active; [ ] = another dose, or the depositor's remark. Unless noted, calls follow the shape of the dose curve; as a rule, active = well fitted curve in the direction sought with a large enough effect; inconclusive = small, poorly fitted or top-dose-only effect, or another doubt; inactive = no such curve, though single readings can be large; an effect the other way counts as inactive or inconclusive. % is scaled to controls: 0 for no effect and ±100 for the full control effect; potency is read from the fitted curve at half-maximal effect.

`COc1ccc(-c2cnnc(N/N=C/c3ccc(O)cc3)n2)cc1` gave RE007 growth inh -1%, Sm TGR inh 2%, Lassa entry inh 2µM*, HCV inh -12%, FMDV inh 0% and Marburg entry inh inconclusive.
`Cn1c(=O)[nH]c2cc(-c3noc(-c4ccc(Br)cc4)n3)ccc21` gave Sm TGR inh 0%, Lassa entry inh 15%[46.1 µM] and FMDV inh -7%.
COc1cccc(N2C(=O)NC(=O)/C(=C/c3ccc4c5c(cccc35)CC4)C2=O)c1 was read as Sm TGR inh 25µM* and HCV inh 8%.
For COc1ccccc1N1C(=O)[C@@H]2[C@H](C1=O)[C@H](C(=O)c1ccc(OC(C)=O)cc1)N1N=CC=C[C@@H]21 the results were RE007 growth inh 1%, Sm TGR inh 16µM*, Lassa entry inh 0%, HCV inh -10%, FMDV inh 7% and Marburg entry inh inconclusive.
Screening CCC(=O)NC(c1ccc(OC)cc1)c1cc(Cl)c2cccnc2c1O (centres undefined) returned RE007 growth inh 8%, Sm TGR inh 1%, Lassa entry inh 2.8µM*, HCV inh 2.5µM*, FMDV inh -19% and Marburg entry inh 2.2µM*.
`O=C1C(=O)N(C2CCN(C(=O)c3ccccc3Cl)CC2)CCN1Cc1ccc(F)cc1` gave Sm TGR inh 11%, Lassa entry inh 15%[46.1 µM] and FMDV inh -3%.
Screening Cc1cccc(-c2nc(CSCC(=O)N3CCN(c4cccc(C)c4C)CC3)c(C)o2)c1 returned Sm TGR inh -2%, Lassa entry inh 7%[46.1 µM] and FMDV inh inconclusive.
For N#CC1(C#N)C(c2ccccc2)OC23CCCCC2C1(C#N)C(=N)O3 (centres undefined) the results were RE007 growth inh 3%, Sm TGR inh inconclusive, Lassa entry inh -3%, HCV inh -3%, FMDV inh -18% and Marburg entry inh 4%.
Cc1cc(C)nc(NS(=O)(=O)c2ccc(NS(=O)(=O)c3ccccc3)cc2)n1 was read as RE007 growth inh 9%, Sm TGR inh 4%, Lassa entry inh -1%, HCV inh 8% and Marburg entry inh inconclusive.
Cc1ccc(N(CC(=O)NCCSCc2ccco2)S(=O)(=O)c2ccc(F)cc2)cc1 was read as RE007 growth inh -10%, Sm TGR inh 0%, Lassa entry inh inconclusive, HCV inh -13%, FMDV inh 1% and Marburg entry inh -13%.
Screening CC(C)C(=O)NCC1CCC2(CCN(Cc3ccc(-c4cccc(Cl)c4)o3)CC2)O1 (centres undefined) returned FMDV inh 21%.
Nc1nc(C(=O)N2CCOCC2)nn1C(=O)c1ccc(Cl)cc1 was read as RE007 growth inh -15%, Sm TGR inh 35µM*, Lassa entry inh 7%, HCV inh 26%, FMDV inh -21% and Marburg entry inh 18%.
`COC(=O)c1ccc(NCc2cc(O)ccc2O)cc1O` gave RE007 growth inh -10%, Lassa entry inh 20µM*, HCV inh inconclusive, FMDV inh inconclusive and Marburg entry inh inconclusive.
Screening CC(=O)Oc1ccc(N2C(=O)C3C4C=CC(CO)(O4)C3C2=O)cc1 (centres undefined) returned RE007 growth inh 7.9µM*, Sm TGR inh 0.89µM*, Lassa entry inh -6%, HCV inh 17%, FMDV inh -21% and Marburg entry inh inconclusive.
Screening O=C(/C=C/NNC(=O)c1ccc(Cl)cc1)c1ccccc1 returned RE007 growth inh 12%, Sm TGR inh inconclusive, HCV inh 8.9µM* and FMDV inh 18%.
COc1ccc(-c2cc(C(=O)Nc3c(C(=O)c4ccc(C)c(F)c4)oc4ccccc34)no2)cc1 was read as Sm TGR inh 2%, Lassa entry inh 2%[46.1 µM], FMDV inh -2% and Marburg entry inh inconclusive.
For N[C@H](C(=O)O)[C@H](Cc1ccccc1)C(=O)O the results were Lassa entry inh -1% and Marburg entry inh 14%.
Screening Cc1ccc(N2C(=O)CC(Sc3ncn[nH]3)C2=O)cc1C (centres undefined) returned RE007 growth inh inconclusive, Sm TGR inh 0.32µM*, Lassa entry inh inconclusive, HCV inh 5%, FMDV inh -10% and Marburg entry inh -7%.
For CCOc1ccccc1N1C(=O)NC(=O)/C(=C/c2ccc3c4c(cccc24)CC3)C1=O the results were RE007 growth inh -16%, Sm TGR inh 32µM*, Lassa entry inh -8%, HCV inh 16%, FMDV inh 40µM* and Marburg entry inh 2%.
For Cc1ccc(OCC(=O)Nc2sc3c(c2C(N)=O)CCCC3)c(C(C)(C)C)c1 the results were Sm TGR inh 0%, Lassa entry inh 3%[46.1 µM] and FMDV inh -7%.
c1ccc2nc(N3CCCC3)c(N3CCCC3)nc2c1 was read as RE007 growth inh -4%, Sm TGR inh 13%, Lassa entry inh 5%, HCV inh -19%, FMDV inh -20% and Marburg entry inh -2%[46.1 µM].
For Cn1c(C(=O)NCc2ccccc2)cc2oc3ccccc3c21 the results were RE007 growth inh 0%, Sm TGR inh 7%, Lassa entry inh inconclusive, HCV inh inconclusive, FMDV inh 41% and Marburg entry inh 2.6µM*.
`COc1cc2cc(CCCOC(=O)c3ccc4c(c3)OCO4)oc(=O)c2cc1OC` gave RE007 growth inh -16%, Sm TGR inh 50µM*, HCV inh inconclusive and FMDV inh -6%.
O=C1CC(SCCc2nc3ccccc3[nH]2)C(=O)N1c1ccc(F)c(Cl)c1 (centres undefined) was read as RE007 growth inh 28µM*, Lassa entry inh 17%, HCV inh 28%, FMDV inh -6% and Marburg entry inh -1%.
`Cc1ccc2c(c1C)NC(C(=O)O)C1CC=CC21` (centres undefined) gave RE007 growth inh 0%, Sm TGR inh 2.5µM*, Lassa entry inh 11%, HCV inh inconclusive and Marburg entry inh -10%.
For COC(=O)C/C=C\[C@@H](C)[C@@H](/C=N\OC[C@@H]1O[C@H](c2ccccc2)C=C[C@@H]1Oc1ccc(OC)cc1)NS(=O)(=O)c1ccc(C)cc1 the results were Marburg entry inh 1%[14.2 µM].
COc1ccc2c(c1)CCc1c(C(=O)Nc3c(C)nn(Cc4ccc(Cl)c(Cl)c4)c3C)noc1-2 was read as Sm TGR inh -11%, Lassa entry inh -1%[46.1 µM], FMDV inh inconclusive and Marburg entry inh 4%[46.1 µM].
`CC1CCN(S(=O)(=O)c2ccc3c(ccn3CC(=O)NCc3ccc(N(C)C)cc3)c2)CC1` gave Sm TGR inh 2%, Lassa entry inh 12%[46.1 µM] and FMDV inh -23%.
For C=CCn1c(O)c(C(C)=NCCc2ccccc2)c(=O)[nH]c1=O the results were RE007 growth inh 27%, Sm TGR inh -10%, Lassa entry inh -5%, HCV inh 19%, FMDV inh -10% and Marburg entry inh 1%.
COc1cc(-c2noc(CN3CCN(c4ccccc4)CC3)n2)cc(OC)c1OC was read as Sm TGR inh -31%, Lassa entry inh 24%[46.1 µM], FMDV inh -27% and Marburg entry inh 21%[46.1 µM].

Assay outcomes (PubChem)
